Assay results taken from PubChem BioAssay (Tox21).
Active and inactive are the calls of the source. Calls follow the shape of the dose curve; as a rule, active = well fitted curve in the direction sought with a large enough effect in the repeat runs; inconclusive = weak or mixed curves; inactive = flat fitted curve, though single readings scatter.

Experiment: qHTS assay to test for compound auto fluorescence at 535 nm (green) in HEK293 cells (AID 720680)
Settings: green autofluorescence 485/535 nm; series mostly up to 91.3 µM
Excerpt: U.S. Tox21 Program National Center for Advancing Translational Sciences [NCATS] NIH Chemical Genomics Center [NCGC] U.S. Environmental Protection Agency [EPA] National Institutes of Environmental Health Sciences [NIEHS] National Toxicology Program [NTP] U.S. Food and Drug Administration [FDA] Tox21 Assay Overview: Compound auto fluorescence often interferes with screening of the compound library against various biological targets and signaling pathways. Some of these compounds may have fluorophoric properties. Such properties may interfere with the assay outputs resulting in false positives and/or negatives. To decrease such complications and ensure the compound activities are relevant in terms of biological response, the Tox21 10K compound library was screened for auto fluorescence. From the fluorophores used as reporter signals in our screening assays, the auto fluorescence equivalencies of compounds against three fluorophores have been evaluated: Triamterene, Fluorescein and Rose Bengal sodium for blue, green and red fluorescence, respectively. The fluorescence intensities were measured using Excitation/Emission wavelengths at 405/460nm, 485/535nm and 540/590nm for blue, green and red labels, respectively. This assay includes the green fluorescence data.
Tox21 Assay Protocol Summary: 2,000 HEK293 cells in 5 uL of culture medium containing 10% dialyzed FBS per well were dispensed into black wall/clear bottom 1536-well plates using a Multidrop Combi Dispenser (Thermo Scientific). The assay plates were incubated for 4-5 hr at 37C to allow cell attachment to the well bottom, followed by the transfer of 23 nL compound or DMSO vehicle by a pintool work station (Kalypsys, San Diego, CA). After the assay plates were incubated overnight at 37C and 5% CO2, fluorescence intensities in the assay plates were measured by an Envision (PerkinElmer, Shelton, CT) plate reader using three labels for measuring blue, green and red fluorescence at […] 460, 535 and 590nm respectively.

SMILES	outcome
Brc1ccc(Br)c(Br)c1	inactive
Cc1ccc(C(C)C)c(O)c1	inactive
C=CCc1ccc(OC)c(OC)c1	inactive
COc1ccc(N)c(C)c1	inactive
O=[N+]([O-])c1ccc2nc[nH]c2c1	inactive
CN(C)c1ccc(Cc2ccc(N(C)C)cc2)cc1	inactive
CC(C)=CCl	inactive
C[C@]12CCC(=O)C=C1CC[C@@H]1[C@@H]2[C@@H](O)C[C@@]2(C)[C@H]1CC[C@]2(O)C(=O)CO	inactive
CCCCCCCCCCCCCCCCO	inactive
CC(=O)Oc1ccc(C)cc1	inactive
COc1ccc(CCC(C)=O)cc1	inactive
O=S(=O)(O)c1ccc(N=Nc2c(O)ccc3cc(S(=O)(=O)O)ccc23)cc1	inactive
CC(C)OC(=O)COc1ccc(Cl)cc1Cl	inactive
CC(=O)OCCOC(C)=O	inactive
CC(C)OP(=O)(CP(=O)(OC(C)C)OC(C)C)OC(C)C	inactive
C=C(C)C(=O)OCC(C)C	inactive
CCNc1ccccc1	inactive
C=C(C)CNCC	inactive
c1ccc(Oc2ccccc2)cc1	inactive
Cc1ccc(S(=O)(=O)N=C=O)cc1	inactive

SMILES	outcome
Nc1ccc(Cl)c(N)c1	inactive
O=C1C(c2[nH]c3ccccc3c2O)=Nc2ccccc21	inactive
O=C1CCCC1	inactive
C=Cc1ccc(C)cc1	inactive
CC(O)CC(C)(C)O (stereo not given)	inactive
CN(C)c1ccc(O)c2c1C[C@H]1C[C@H]3[C@H](N(C)C)C(=O)C(C(N)=O)=C(O)[C@@]3(O)C(=O)C1=C2O	inactive
CSc1ccc(Cl)cc1	inactive
CC(=O)OCc1ccco1	inactive
CCCCCCCCCCCCCCCC(=O)OC(C)C	inactive
C=C(C)[C@H]1CC=C(C)C(=O)C1	inactive
CCNC(=S)NCC	inactive
CC(C)(C#N)c1cc(Cn2cncn2)cc(C(C)(C)C#N)c1	inactive
CN/C(=C\[N+](=O)[O-])NCCSCc1csc(CN(C)C)n1	inactive
C=CCCCCCCCCC(=O)O	inactive
CCOCCOCCOCCO	inactive
Cc1ccc2ncccc2c1	inactive
CCCCCCCC=O	inactive
CC(=O)CC(C)(C)O	inactive
CCOC(=O)c1ccc(N)cc1	inactive
NCCNCCN	inactive
